About 79,000 compounds went through this panel and 15% of them were active in at least one assay; those are over-represented in the sample as a whole. A number with no mark means an inactive call. Active and inactive are the calls of the source. No stated cut-off is given here; in the data, active means growth inhibition above about 70%; inactive means the rest.
Tests used:
[1] = NCI Yeast Anticancer Drug Screen. Data for the rad50 strain (AID 155);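 further: 0% = growth of vehicle-only cultures of the same strain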; conditions: S. cerevisiae rad50 strain growth inhibition, stronger effect = higher value
In short: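 Vehicle-treated cultures provide the reference for the growth inhibition reported for compound-exposed, repair-deficient yeast.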

[2] = NCI Yeast Anticancer Drug Screen. Data for the mec2-1 strain (AID 157); conditions: S. cerevisiae mec2-1 strain, stronger effect = higher value
In short: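 Yeast mec2-1 mutant treated with compound. Readout: growth inhibition vs vehicle controls.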

[3] = NCI Yeast Anticancer Drug Screen. Data for the sgs1 mgt1 strain (AID 161);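 further: 0% = growth of cultures given vehicle only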; conditions: S. cerevisiae sgs1 mgt1 strain, stronger effect = higher value
In short: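 Test agents were incubated with a DNA-repair-mutant yeast strain. Growth was then read and compared against vehicle-treated controls.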

[4] = NCI Yeast Anticancer Drug Screen. Data for the cln2 rad14 strain (AID 165);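 further: 0% = growth equal to vehicle treated cultures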; conditions: S. cerevisiae cln2 rad14 strain, stronger effect = higher value
In short: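 cln2 rad14 yeast strain; compound exposure; growth inhibition read vs vehicle controls.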

[5] = NCI Yeast Anticancer Drug Screen. Data for the bub3 strain (AID 167); conditions: S. cerevisiae bub3 mutant strain, stronger effect = higher value
In short: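 Mutant yeast screening strain plus compound; vehicle-treated cultures serve as the 0% inhibition reference.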

[6] = NCI Yeast Anticancer Drug Screen. Data for the mlh1 rad18 strain (AID 175); conditions: S. cerevisiae mlh1 rad18 strain growth inhibition, stronger effect = higher value
In short: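 Yeast w/ defined DNA-repair lesions; compound exposure; growth vs vehicle controls → % inhibition.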

[7] = at 5.0 µM (retest, dose inferred, filed as 0.5)
[8] = at 50.0 µM (retest, dose inferred, filed as 5.0)

Structure (SMILES)	growth inhibition [1, 7]	growth inhibition [1, 8]	growth inhibition ([1]; at 50.0 µM)	growth inhibition [2, 7]	growth inhibition [2, 8]	growth inhibition ([2]; at 50.0 µM)	growth inhibition [3, 7]	growth inhibition [3, 8]	growth inhibition ([3]; at 50.0 µM)	growth inhibition [4, 7]	growth inhibition [4, 8]	growth inhibition ([4]; at 50.0 µM)	growth inhibition [5, 7]	growth inhibition [5, 8]	growth inhibition ([5]; at 50.0 µM)	growth inhibition [6, 7]	growth inhibition [6, 8]	growth inhibition ([6]; at 50.0 µM)
Cc1cc(S(=O)(=O)c2ccc(Cl)cc2)nc(S(=O)(=O)c2ccc(Cl)cc2)c1C#N	45%	78% (active)	82.1% (active)	43%	91% (active)	87.2% (active)	99% (active)	90% (active)	85.2% (active)	99% (active)	91% (active)	84.7% (active)	99% (active)	83% (active)	80.4% (active)	42%	89% (active)	80.2% (active)
O=S(=O)(CCNCCCCC1CCCCC1)SCCNCCCCC1CCCCC1	48%	99% (active)	68.3%	3%	99% (active)	49.1%	70% (active)	99% (active)	55.1%	10%	99% (active)	56.5%	16%	99% (active)	98.8% (active)	38%	99% (active)	47%
COc1ccc2ccc3c(c2c1)CCC(C(=O)O)C3CC(=O)O (stereo not given)	-9%	9%	41.9%	-17%	0%	97.5% (active)	-11%	12%	43.6%	0%	27%	93.8% (active)	-11%	26%	77.2% (active)	-30%	35%	84% (active)
CCN(CC)CCNc1ccc2nnn3c4ccccc4c(=O)c1c23	-2%	63%	30.8%	-31%	21%	17.7%	0%	-4%	9.3%	-1%	39%	21.1%	-10%	19%	10.2%	-1%	-3%	81.2% (active)
CCc1cc2c(cc1O)CC[C@@H]1[C@@H]2CC[C@]2(C)[C@@H](O)CC[C@@H]12	31%	96% (active)	88% (active)	-10%	99% (active)	92% (active)	-17%	96% (active)	89.3% (active)	9%	97% (active)	91% (active)	-39%	98% (active)	49.5%	3%	97% (active)	85.2% (active)
CC(C)(C)c1ccc2c(c1)C(O)(c1ccccc1)C1OC1(C(C)(C)C)C2=O (stereo not given)	10%	85% (active)	96.2% (active)	9%	82% (active)	94.5% (active)	16%	82% (active)	79.3% (active)	4%	87% (active)	91.7% (active)	-3%	88% (active)	94.7% (active)	31%	91% (active)	93.2% (active)
N#CSC#CCCC#CSC#N	52%	57%	92.5% (active)	43%	55%	93.9% (active)	100% (active)	100% (active)	94.2% (active)	99% (active)	99% (active)	92.9% (active)	100% (active)	98% (active)	92.4% (active)	47%	46%	88.9% (active)
CC(=O)Nc1c([N+](=O)[O-])cc2c3c(cccc13)C=C2	3%	77% (active)	24.8%	1%	47%	16.1%	6%	56%	9.8%	6%	77% (active)	74.9% (active)	3%	23%	-17.2%	31%	94% (active)	67.8%
O=C1OC2(CCN(Cc3ccccc3)CC2)C(=O)N1c1cccc(Cl)c1	-1%	35%	79.5% (active)	-8%	22%	18.5%	28%	58%	76.5% (active)	60%	52%	40.8%	14%	81% (active)	52.8%	3%	37%	62.5%
CN1C/C(=C\c2ccccc2)C(=O)/C(=C/c2ccccc2)C1	13%	99% (active)	54.5%	16%	100% (active)	10.2%	19%	99% (active)	19%	14%	98% (active)	52.5%	10%	99% (active)	14.6%	11%	99% (active)	21.4%

— PubChem BioAssay (NCI)
